Source: PubChem BioAssay
Pf Dd2 growth: qHTS Primary assay for Inhibitors of Plasmodium falciparum Dd2 growth in vitro | hit rate 4.3% among 120,000 | AID 1347417, 2020 | Potency, µM (top dose mostly 28.9 µM), for inactives: at the top dose activity, negative = inhibition, usual class: inhibitors | P. falciparum Dd2 growth, SYBR Green, 72 h; active = well fitted inhibition curve with a large enough effect;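 note: plate controls were DMSO vehicle for no effect and reference drug for full effect; nearly all actives have a fitted effect of over 65% in size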
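Infected erythrocytes (Dd2, 0.3% parasitemia, 2.5% hematocrit final) are added to compound in RPMI-1640/Albumax II medium, grown 72 h at 37C in low oxygen, then lysed with saponin/Triton-X containing SYBR Green and read by fluorescence.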
Starred values were filed as active, the others as inactive; i = inactive; [ ] = remark or other dose. The entries come from a sample that favours hits as a whole. Potency is the fitted concentration of half-maximal effect.

SMILES	Pf Dd2 growth
O=C(Nc1ccc(Br)cc1F)c1cc(S(=O)(=O)NC2CCCCC2)ccc1F	-15%
Cn1cc(S(=O)(=O)N2Cc3ccccc3C[C@H]2C(=O)NC(C)(C)C)cn1	1%
O=C(NCCc1ccccc1)C1CCCN(C2CCN(Cc3ccccc3F)CC2)C1 (configuration not stated)	i
CC(C)CNC(=O)Nc1cccc(-c2ccc(N3CCC(C)CC3)nn2)c1	-16%
Cc1cccc(NC(=O)CSc2nc3ccc(NC(=O)CCc4ccccc4)cc3s2)c1	11%
NC(=O)[C@H](CC1CCCCC1)NC(=O)[C@H]1CN(C(=O)C2CCNCC2)CCN1C(=O)c1cccs1	12%
Cc1ccc(C)c(C(=O)NCc2nnc3cc(-c4nc(C5CC5)no4)ccn23)c1	i
Cc1ccc(NC(=O)c2ccc3c(c2)N(C)C2CCCCN2C3=O)cc1F (configuration not stated)	-19%
O=C(O)c1ccc(CN2CCOC[C@H]2c2ncc(-c3ccc(F)cc3)[nH]2)cc1	i
Cc1noc(C)c1[S+](=O)([O-])N1CCC2(CC1)OCCN(Cc1ccccc1)C2=O	i
COC(=O)[C@@H]1Cc2c([nH]c3ccccc23)[C@H]2C[C@@H](NCc3cccnc3)C[C@@H](c3ccccc3)N21	-23%
COc1ccc(C(=O)N2CCC(Cc3nc(-c4ccccc4)no3)CC2)cc1F	i
OC(c1nc(Nc2ccc(Oc3ccccc3)cc2)n[nH]1)C1CC1 (configuration not stated)	-19%[44.1 µM]
Cc1cnc(CC2CCCNC2)n1C(C)C (configuration not stated)	10%
COc1ccc(CC(=O)N2CCC3(CC2)CN(C(=O)c2ccc(Cl)cc2)CCO3)cc1	-8%
Cc1ccsc1C(=O)NCCc1noc(-c2ccccc2)n1	i
Cc1ccc(N2C(=O)N(CC(=O)C(C)(C)C)c3ccccc3S2(=O)=O)cc1C	-11%
CCOC(=O)C1CCCN(S(=O)(=O)c2cc(Br)cc3c2N(C(=O)CC)CC3)C1 (configuration not stated)	3.5µM*
COc1ccc(C(=O)N2CCCC3(CCC(=O)N(Cc4ccncc4)C3)C2)o1 (configuration not stated)	-13%
Cn1cc(CCC(=O)NCc2ccc(Cl)cc2)c2ccccc21	29%
CC(=O)NC[C@@H]1C=C(C)[C@H](Cc2nc3ccccc3[nH]2)C[C@H]1C(C)C	-24%[44.1 µM]
COc1ccc(NCc2cc3cc4c(cc3n(CC(=O)Nc3cc(C)cc(C)c3)c2=O)OCO4)cc1	-6%
O=C1Nc2ccccc2CNC12CCN(Cc1c[nH]c3ccccc13)CC2	-25%
CCn1cc(-c2ccc(Cl)cc2)cc1C(=O)NCc1ccncc1	i
CCCCOc1ccc(C2c3c(-c4ccccc4O)n[nH]c3C(=O)N2Cc2ccncc2)cc1OC (configuration not stated)	7.1µM*
SMILES	Pf Dd2 growth
COCCN1C(=O)c2ccccc2C(C(=O)Nc2ccc3c(c2)OCO3)C12CCCC2 (configuration not stated)	13µM*
COC(=O)[C@@H]1Cc2c([nH]c3ccccc23)[C@H]2C[C@@H](NCCNC(C)=O)C[C@@H](c3ccc(C)cc3)N21	i
CCOC(=O)c1ccc(N2C(=O)c3n[nH]c(-c4cccs4)c3C2c2cccc(O)c2)cc1 (configuration not stated)	-18%
O=C1NCCCCCCN(Cc2ccncc2)[C@@H]2CN(S(=O)(=O)c3cccnc3)CC[C@@H]12	-2%
Cc1ccc(OCCn2c(COc3ccc(Cl)cc3)nc3ccccc32)cc1	0%
Cc1cn2nc(C(=O)NCc3ccc(F)cc3)cc2c(=O)[nH]1	-8%
Cn1cc(C(=O)N2CCN(c3cccc(Cl)c3)CC2)c(=O)c2cc(S(=O)(=O)N3CCCC3)ccc21	11%
O=c1oc2c(CN3CCOCC3)c(O)ccc2cc1-c1ccc(Cl)cc1	7.1µM*
c1cc(-c2ccco2)cc(-c2nc(C3CCOC3)no2)c1 (configuration not stated)	13µM*
CC1=C[C@@H](CNC(=O)CC2(CC(=O)O)CCCC2)[C@H](C(C)C)C[C@H]1Cc1nc2ccc(F)cc2[nH]1	i
OC1(c2csc(CN3CCN(c4ccccn4)CC3)n2)CCN(CC2CCCCC2)CC1	-8%
Cc1ccc(-c2cc(C(=O)NCc3cnn(C)c3C)c3cc(Br)ccc3n2)cc1	11µM*
COc1ccccc1N1CCN(C(=O)CSc2nc3ccccc3nc2Cc2ccc(C)cc2)CC1	-7%
O=c1[nH]c(N2CCOCC2)nc2c1CCN(Cc1cc(F)ccc1F)CC2	-19%[5.79 µM]
COc1ccc(CCC(=O)N2CCOCCNC(=O)CC2)cc1	9%
COc1ccc(Cl)cc1C(=O)N1CCC2(CC1)NC(=O)N(c1ccccc1)N2	-19%
O[C@H]1CC[C@@H](Cc2cc(-c3ccc(F)cc3)on2)O[C@@H]1CNCc1ccncc1	10µM*
COc1ccc(-c2nc3cc(C)ccc3cc2CN2CCCC(CO)C2)cc1OC (configuration not stated)	-20%
CC(C)c1ccc(NC(=O)N2CCN(c3ccc(Cl)c(Cl)c3)CC2)cc1	4%
COc1ccc(N2CCN(c3ncnc4c3cnn4-c3ccc(C)c(Cl)c3)CC2)cc1	40%
COc1ccc(-n2nc(C3CCCN(C(=O)c4ccccc4)C3)[nH]c2=O)cc1 (configuration not stated)	11µM*
CSc1cccc(NC(=O)Cn2cccc2-c2nc(-c3ccc4c(c3)OCO4)no2)c1	i
COC(=O)c1sc(-c2ccccc2)cc1NC(=O)Nc1ccccc1Cl	11µM*
Cc1ccc(-c2noc([C@@H]3CCCN3C(=O)CCCc3ccccc3)n2)cc1	11µM*
Cc1cccc(OC[C@H]2C[C@@H](N(C)C)[C@H](O)[C@@H]2O)n1	-13%[44.1 µM]
SMILES	Pf Dd2 growth
c1ccc(CN2CCC(N3CC(OCC4CC4)C34CCOCC4)CC2)cc1 (configuration not stated)	5.6µM*
Cc1cccc(C(=O)Nc2cccc(-c3ccc(N4CCN(C)CC4)nn3)c2)c1	13µM*
Cc1nc([C@@H]2CN(C(=O)c3ccc(Cl)s3)C[C@H]2C(N)=O)n[nH]1	0%
Cc1ccc(-n2c(=O)c3cccnc3n2CC(=O)Nc2cc(Cl)ccc2C)cc1	9%
COc1ccc(NC(=O)CN2C(=O)NC3(CCC(C(C)(C)C)CC3)C2=O)cc1 (configuration not stated)	-10%
CCc1noc(-c2cn(C3CCN(C(=O)c4ccc(C)cc4C)C3)nn2)n1 (configuration not stated)	128%
CCOc1cccc(CN2C[C@@H](CO)[C@H](C3CCN(C(C)=O)CC3)C2)c1	-11%
CCOc1ccc(NC(=O)CN2C(=O)NC3(CCOCC3)C2=O)cc1	-9%
CN(CC(=O)N1CCc2c(c(-c3nncn3-c3ccccc3)nn2C)C1)S(=O)(=O)c1cnc[nH]1	i
CN(C)c1nc2c(c(=O)[nH]1)CCN(Cc1cccnc1)CC2	5%[5.79 µM]
Nc1ncc(-c2ccc(-c3cc(NC4CCCC4)nc4[nH]ccc34)cc2)[nH]1	8.9µM*
CC(C)C1c2nccn2CCCN1C(=O)c1ccc(C#N)cc1 (configuration not stated)	12%
CCc1cc(N2CCN(C)C3(CCC(=O)N(C)CC3)C2)nc(N(C)C)n1 (configuration not stated)	-13%
Cc1ccsc1-c1nc(CN(C)Cc2noc(C(C)C)n2)c(C)o1	-5%
O=C(Nc1nc2n(n1)C(c1ccc(Cl)cc1)C=C(c1ccccc1)N2)c1ccco1 (configuration not stated)	13µM*
Cc1cc(COc2ccccc2)oc1C(=O)N1CCn2nc(C(C)O)cc2C1 (configuration not stated)	-12%
O=c1[nH]nc2n1CCN(Cc1ccc3c(c1)CCO3)CC2	10%
CO[C@H]1[C@H](NC(=O)c2ccc(C)nc2)c2ccccc2C12CCNCC2	-1%
CC(=O)N1CCC2(CC1)CN(C(=O)N(C)C)Cc1ccccc1O2	6%
